Only some compounds are listed: those with a hit (about 4.8% of all), similar ones and a draw of the others.
hgDAF12 agonist = agonists of H. glycines DAF-12 nuclear receptor; activation, % at 6.8 µM; HEK293 GAL4-hgDAF12 UAS-luciferase reporter, agonist luminescence; normalized to butyrate control; 370,000 tested, 1.8% active;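 active = activation above a cutoff set at the mean of all screened compounds plus 3 SD, cut at about 10% in these data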;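 also: 0% = DMSO wells and 100% = sodium butyrate wells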
DAX1 inh-1 = inhibitors of DAX1 repression of SF-1 activated StAR promoter | HEK293T StAR-luciferase reporter, SF-1/DAX-1 repression relief | AID 652010 | 370,000 tested, 1.1% active | inhibition, % at 6.8 µM;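 active = inhibition above the mean over all tested compounds plus 3 SD, cut at about 3.6% in these data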;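 also: 0% = DAX-1 cells with DMSO and 100% = cells lacking DAX-1 with DMSO; higher inhibition means more luminescence from relief of DAX-1 repression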
SMARCA2 activ = activators of SMARCA2 function; MG213 cells, MMTV-luciferase reporter, dexamethasone, overnight; 370,000 tested, 1% active; activation, % at 9.1 µM; in the data active = activation above about 7.8%;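 also: 0% = vehicle wells and 100% = reference activator wells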
DAX1 inh-2 = NR0B1 (DAX1) inhibition; 340,000 tested, 0.99% active; HEK293 Gal4-DAX1 luciferase reporter, luminescence; inhibition, % at 6.75 µM; P51843;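 active = inhibition above the mean over all tested compounds plus 3 SD, cut at about 4.2% in these data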;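 also: 0% = DAX1-transfected cells with DMSO and 100% = empty-vector control cells with DMSO; inhibition shows as a rise in luminescence from relieved DAX1 repression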
Target sequence (P51843 207-470 limits assumed): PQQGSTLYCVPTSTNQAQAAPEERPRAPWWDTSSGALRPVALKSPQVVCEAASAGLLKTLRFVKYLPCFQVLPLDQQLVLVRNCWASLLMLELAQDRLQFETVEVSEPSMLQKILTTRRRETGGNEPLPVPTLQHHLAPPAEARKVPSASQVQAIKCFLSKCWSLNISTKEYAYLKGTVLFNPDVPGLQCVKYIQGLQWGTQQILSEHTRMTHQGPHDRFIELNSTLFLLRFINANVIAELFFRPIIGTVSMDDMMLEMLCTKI
ssDAF12 agonist = S. stercoralis DAF-12 activation, primary screen | 370,000 tested, 1% active | activation, % at 6.8 µM | AID 652126 | HEK293 ssDAF-12/GRIP1 lit1-tk-luc reporter, luminescence; % of 3 µM dafachronic acid response;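 active = activation above the mean over all tested compounds plus 3 SD, cut at about 0.9% in these data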;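 also: 0% = DMSO-only wells and 100% = 3 µM delta7-dafachronic acid wells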
hcDAF-12 act = activates DAF-12 receptor from parasite H. contortus; 370,000 tested, 1.4% active; activation, % at 6.8 µM; HEK293 hcDAF-12 lit1-tk-luc reporter, luminescence; 0% DMSO, 100% Δ7-dafachronic acid;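 active = activation above the mean of all tested compounds plus 3 SD, cut at about 5.5% in these data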;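 also: 100% = response to 3 µM Δ7-dafachronic acid high control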
* = called active by the depositor; . = not tested or not shown.

SMILES	hgDAF12 agonist	DAX1 inh-1	SMARCA2 activ	DAX1 inh-2	ssDAF12 agonist	hcDAF-12 act
O/N=C/CCn1c(=S)sc2ccccc21	1	1	-2	1	-1	1
COc1ccc(/C=N/Nc2nc3ccccc3[nH]2)c(OC)c1OC	-4	0	-4	7.5*	-3	-3
C=CCn1c(SCC(=O)NCCc2ccccc2)nc2c([nH]c3ccccc32)c1=O	2	-2	0	1	1.0*	5
CCCc1nnn(S(=O)(=O)c2ccc([N+](=O)[O-])cc2)c1CCC	-1	1	-6	5.0*	0	0
CCOC(=O)N1CCC(N2CC34C=CC(O3)C(C(=O)Nc3ccc(C)cc3)C4C2=O)CC1 (stereo not given)	0	1	-1	4.5*	-1	1
COc1ccc(C2NN=C(c3ccc(C)cc3)S2)cc1 (stereo not given)	10	2	6	4	0	4
Cc1onc(-c2c(F)cccc2Cl)c1C(=O)NC1CCCCCC1	-1	0	2	-1	-1	-2
O=S(=O)(Nc1c(O)ccc2ccccc12)c1ccccc1	0	1	-1	-1	0	3
O=C1c2ccccc2NC(c2ccccc2Cl)N1N=C1CCCCCC1 (stereo not given)	10*	2	4	1	0	3
C[C@@H]1CN(c2ccc(N3CCN(C(=O)OC(C)(C)C)C[C@H]3C)cc2C#N)CCN1Cc1ccccc1	3	-1	-2	.	-1	-2
CC(C)C(OC(=O)c1ccccc1)c1nccc2ccccc12 (stereo not given)	4	1	4	4.2*	0	5
CC(C)CN1C(=O)[C@]2(CC(=O)N(C)C2c2ccccc2)c2cc(-n3cc(C4=CCCCC4)nn3)ccc21 (stereo not given in full)	-2	-1	-4	.	-1	-3
O=C(Nc1ccccc1)C1=C[C@H](c2ccccc2)C[C@H](OCCCCO)O1	9	2	4	2	0	5.7*
CCCCn1c(N)c(N(CC(C)C)C(=O)c2cc(Cl)nc3ccccc23)c(=O)[nH]c1=O	0	0	-1	0	1.1*	0
CC(=O)c1ccc(-c2ccccc2C2=CC(=O)CC(C)(C)C2=O)cc1	3	-1	-4	.	0	-2
N/C(Cc1ccc(Cl)cc1Cl)=N\OC(=O)Cc1cccs1	3	0	1	1	-1	3
CC(C)C(=O)N1CCN(c2ccc(NC(=O)c3cccs3)cc2)CC1	-1	0	4	0	-1	-1
O=C(NCCc1ccc(F)cc1)c1cc2ccccc2oc1=O	-1	0	0	4.3*	-1	3
Cc1cc(N2CCCCC2C)nc(-c2ccccc2O)n1 (stereo not given)	2	0	2	4.4*	-1	0
Cc1occc1C(=O)Nc1ccc(S(N)(=O)=O)cc1	-1	1	-1	5.6*	-2	-1
CC(=O)Oc1ccc(-c2csc(Nc3cccnc3)n2)cc1	-2	0	2	-1	-1	0
COC(=O)COc1ccc(S(=O)(=O)N2CCCCC2)cc1[N+](=O)[O-]	-3	0	-2	-1	-2	2
CC(=O)Oc1ccc(-c2csc(Nc3cccc(C)n3)n2)cc1	9	2	5	5.5*	2.4*	4
CN(C)CCN1C(=O)C(=O)/C(=C(/O)c2ccc3c(c2)OCCO3)C1c1ccccn1 (stereo not given)	4	0	6	5.2*	-1	1
CCOc1ccc(Nc2ccc(N3C(=O)CCC3=O)cc2[N+](=O)[O-])cc1	2	0	2	2	-1	6.2*
SMILES	hgDAF12 agonist	DAX1 inh-1	SMARCA2 activ	DAX1 inh-2	ssDAF12 agonist	hcDAF-12 act
COc1ccc(-c2nc(-c3ccc(Br)cc3)no2)c(OC)c1	12*	3	5	4	1.0*	4
CCOc1ccc(OCc2ccc(C(=O)O)o2)cc1	10	1	6	-4	0	3
COC(CNC(=O)[C@H](Cc1ccccc1)NC(C)(C)C(=O)NC1CCCCC1)OC	1	.	.	.	-1	-1
O=C1c2cccc3c([N+](=O)[O-])ccc(c23)C(=O)N1c1ccc(Cl)cn1	2	0	0	-1	-2	-2
O=C(O)c1ccc2c(c1)OCCCO2	2	0	1	2	-1	0
COc1ccc(-n2c(C)cc(C(=O)CN3CCC(C)CC3)c2C)cc1	5	0	2	2	-2	0
Cc1ccc(-c2nnc(-c3cccc(Br)c3)o2)cc1	7	2	3	1	-1	2
CCOC(=O)c1ccc(NC(=O)CSc2nnc(-c3cccc(C)c3)n2C)cc1	0	-2	0	.	-2	-5
Cc1ccc(NC(=O)CCNS(=O)(=O)c2ccc3c(c2)oc(=O)n3C)cc1	2	1	-2	0	-1	0
Cc1cc(=O)[nH]c(SCn2nnc3ccccc3c2=O)n1	-2	0	1	3	-2	0
C=CCn1c(/N=C/c2ccc3c(c2)OCO3)nc2ccccc21	0	0	1	0	1.2*	0
O=c1c2c3c(sc2nc2n1CCCCC2)C(O)CCC3 (stereo not given)	11*	4	1	1	-1	2
COC(=O)[C@]12C[C@H](CC(=O)N3CCCCC3)C(=O)N(Cc3cccc4ccccc34)C1=C[C@H](C(C)(C)C)O[C@@H]2C	-2	-2	-2	.	0	1
c1ccc(-c2nnc3n2N=C(c2ccc4ccccc4c2)CS3)nc1	-3	-2	-3	.	-2	-3
Cc1ccc(C)c(NCc2n[nH]c(=S)n2-c2ccccc2)c1	-2	0	0	0	-1	0
CCOC(=O)c1csc(-c2ccc(OC)c(OC)c2)n1	0	0	2	0	-1	0
Cn1cc(C(=O)N/N=C/C(Br)=C\c2ccccc2)ccc1=O	0	-1	2	-1	-1	1
c1ccc(-c2cc3ccccc3cn2)cc1	10	2	7	3	1	6.2*
CC(=O)N1N=C(c2ccc(Br)cc2)OC12CCCC2	0	1	0	4.4*	-2	-1
O=C(N[C@@H](Cc1cccnc1)C(=O)N1CCC[C@H]1C(=O)NCCc1ccccc1Cl)c1ccc(Cl)c(Cl)c1	-1	0	-2	.	-2	1
OCCCNCc1ccc(N(c2ccccc2)c2ccccc2)cc1	-2	0	-2	5.9*	-1	0
COC(=O)c1sccc1N/N=C/c1ccc(OC)c(OC)c1OC	10	2	4	-1	-1	1
